Reference: PubChem BioAssay (NCI)
Compounds without any hit were thinned out: in the full panel of roughly 83,000, 20% have a hit.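 Cells were grown in 96-well plates and exposed to the test compound at a single concentration for 48 hours; results are reported as percent growth, with values below 10 considered active.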 Activity calls are given as the source filed them.

What was measured:
Assay in all cases: NCI-60 one-dose screen, 48 h (100 = growth as untreated, 0 = no growth, -100 = all killed)
Details in all cases: 10 µM unless noted
SK-MEL-2 melanoma = system: SK-MEL-2 melanoma
EKVX NSCLC = system: EKVX NSCLC
SN12C renal = system: SN12C renal
UO-31 renal = system: UO-31 renal
TK-10 renal = system: TK-10 renal
ACHN renal = system: ACHN renal
CAKI-1 renal = system: CAKI-1 renal
A498 renal = system: A498 renal
CCRF-CEM leukemia = system: CCRF-CEM leukemia
MOLT-4 leukemia = system: MOLT-4 leukemia
SR leukemia = system: SR leukemia
OVCAR-8 ovarian = system: OVCAR-8 ovarian
OVCAR-5 ovarian = system: OVCAR-5 ovarian
OVCAR-4 ovarian = system: OVCAR-4 ovarian
SK-OV-3 ovarian = system: SK-OV-3 ovarian
OVCAR-3 ovarian = system: OVCAR-3 ovarian
HS 578T breast = system: HS 578T breast
IGROV1 ovarian = system: IGROV1 ovarian
NCI/ADR-RES ovarian = system: NCI/ADR-RES ovarian

Measured: growth

CCC(C)(c1cc(C(C)(C)C)c(O)c(C(C)(C)C)c1)c1cc(C(C)(C)C)c(O)c(C(C)(C)C)c1
inactive: SK-MEL-2 melanoma 96.2% | EKVX NSCLC 107% | SN12C renal 101% | UO-31 renal 92.2% | TK-10 renal 97.3% | ACHN renal 101% | CAKI-1 renal 94.2% | A498 renal 101% | CCRF-CEM leukemia 98.9% | MOLT-4 leukemia 100% | SR leukemia 90.4% | OVCAR-8 ovarian 102% | OVCAR-5 ovarian 94.5% | OVCAR-4 ovarian 103% | SK-OV-3 ovarian 100% | OVCAR-3 ovarian 109% | HS 578T breast 97%

COc1cccc(Cc2cc(-c3ccccc3)nn(CC(=O)c3ccccc3)c2=O)c1
inactive: SK-MEL-2 melanoma 85.4% | EKVX NSCLC 65.1% | SN12C renal 59.3% | UO-31 renal 65.1% | TK-10 renal 72.1% | ACHN renal 52% | CAKI-1 renal 59.6% | A498 renal 52.1% | CCRF-CEM leukemia 39.1% | MOLT-4 leukemia 22.7% | OVCAR-8 ovarian 58.7% | OVCAR-5 ovarian 96.4% | OVCAR-4 ovarian 69.5% | SK-OV-3 ovarian 89.6% | OVCAR-3 ovarian 64.9% | HS 578T breast 66.9%
active: SR leukemia 0.342%

O=C(Nc1nc2ccc(F)cc2s1)c1cccnc1Nc1ccc(Cl)cc1Cl
active: EKVX NSCLC 1.03% | SN12C renal 9.61% | CAKI-1 renal -0.286% | A498 renal -4.34% | CCRF-CEM leukemia -3.42% | OVCAR-4 ovarian -31.3% | OVCAR-3 ovarian -3.55% | NCI/ADR-RES ovarian 1.58%
inactive: SK-MEL-2 melanoma 43.5% | UO-31 renal 28.5% | TK-10 renal 11.4% | ACHN renal 27.5% | MOLT-4 leukemia 46% | SR leukemia 32.8% | OVCAR-8 ovarian 19.5% | OVCAR-5 ovarian 64.3% | SK-OV-3 ovarian 44% | IGROV1 ovarian 30.5% | HS 578T breast 20.9%

COc1ccc(-c2cc(-c3ccc(Cl)cc3)c(C#N)c(=O)n2CCCCCC(=O)Nc2ccccc2N)cc1
active: CAKI-1 renal 7.69% | SR leukemia -1.58%
inactive: SK-MEL-2 melanoma 58.5% | EKVX NSCLC 51.5% | SN12C renal 41.9% | UO-31 renal 43% | TK-10 renal 78.3% | ACHN renal 34.2% | A498 renal 39.1% | CCRF-CEM leukemia 32.5% | MOLT-4 leukemia 35.2% | OVCAR-8 ovarian 29.8% | OVCAR-5 ovarian 52.2% | OVCAR-4 ovarian 54.7% | SK-OV-3 ovarian 63.6% | IGROV1 ovarian 37.6% | OVCAR-3 ovarian 58.3% | HS 578T breast 70% | NCI/ADR-RES ovarian 33.3%

COc1ccc2sc3c(NCCCN(C)C)nc4ccccc4c3c(=O)c2c1
inactive: SK-MEL-2 melanoma 95.9% | EKVX NSCLC 70% | SN12C renal 72.3% | UO-31 renal 48.4% | TK-10 renal 78% | ACHN renal 69.9% | CAKI-1 renal 63% | A498 renal 17.4% | OVCAR-8 ovarian 61.9% | OVCAR-5 ovarian 89.8% | SK-OV-3 ovarian 74.9% | IGROV1 ovarian 54.2% | NCI/ADR-RES ovarian 55.7%
active: CCRF-CEM leukemia 4.23% | MOLT-4 leukemia -16.2% | SR leukemia -39.2% | OVCAR-4 ovarian -9.97% | OVCAR-3 ovarian -18.5%

Cc1nn(-c2ccccc2)c(-n2ccnc2)c1/C=N/Nc1nc(-c2ccc(F)cc2)cs1
inactive: SK-MEL-2 melanoma 98.1% | EKVX NSCLC 49.5% | SN12C renal 80.3% | UO-31 renal 51.2% | TK-10 renal 98.3% | ACHN renal 78.9% | CAKI-1 renal 80% | A498 renal 71.8% | CCRF-CEM leukemia 70.1% | MOLT-4 leukemia 48.3% | SR leukemia 49% | OVCAR-8 ovarian 76.1% | OVCAR-5 ovarian 105% | OVCAR-4 ovarian 56% | SK-OV-3 ovarian 81.4% | IGROV1 ovarian 87.4% | OVCAR-3 ovarian 84.8% | HS 578T breast 82.9% | NCI/ADR-RES ovarian 79.2%

CNC(C)[C@H]1CCC2C3CCC4C[C@@H](N(C)C(=O)c5ccccc5)CC[C@]4(C)C3CC[C@@]21C (stereo not given in full)
active: UO-31 renal -9.71% | OVCAR-4 ovarian -5.3% | OVCAR-3 ovarian 9.46%
inactive: SK-MEL-2 melanoma 38.7% | EKVX NSCLC 24.5% | SN12C renal 34.6% | TK-10 renal 65.4% | ACHN renal 46.9% | CAKI-1 renal 58.2% | A498 renal 57.3% | CCRF-CEM leukemia 21.7% | MOLT-4 leukemia 16.5% | SR leukemia 34.5% | OVCAR-8 ovarian 47.5% | OVCAR-5 ovarian 81.6% | SK-OV-3 ovarian 67% | IGROV1 ovarian 22.8% | HS 578T breast 38.7% | NCI/ADR-RES ovarian 42.4%

CCCCCCn1c(-c2ccc(C(=O)O/N=C(\N)c3ccc4c(c3)OCO4)cc2)nc(-c2ccccc2)c1-c1ccccc1
inactive: SK-MEL-2 melanoma 70.9% | A498 renal 37.2% | OVCAR-8 ovarian 17.7% | OVCAR-5 ovarian 43.2% | OVCAR-4 ovarian 39.6% | SK-OV-3 ovarian 98.7% | OVCAR-3 ovarian 32.4%
active: EKVX NSCLC -33.5% | SN12C renal -7.53% | UO-31 renal -89.2% | TK-10 renal -9.77% | ACHN renal -88.2% | CAKI-1 renal -21.3% | CCRF-CEM leukemia -34.4% | MOLT-4 leukemia 0.83% | SR leukemia -26.3% | IGROV1 ovarian -68.5% | HS 578T breast 4.78% | NCI/ADR-RES ovarian -52.8%

CCCCn1c(-c2ccc(-c3nc(-c4ccc(Cl)cc4)no3)cc2)nc(-c2ccccc2)c1-c1ccccc1
active: EKVX NSCLC -93.7% | UO-31 renal -5.33% | SR leukemia 6.15%
inactive: SK-MEL-2 melanoma 103% | SN12C renal 83.2% | TK-10 renal 126% | ACHN renal 60.3% | CAKI-1 renal 82.4% | A498 renal 89.1% | CCRF-CEM leukemia 69.7% | MOLT-4 leukemia 65.6% | OVCAR-8 ovarian 88.5% | OVCAR-5 ovarian 85.4% | OVCAR-4 ovarian 82% | SK-OV-3 ovarian 88.8% | IGROV1 ovarian 39.5% | OVCAR-3 ovarian 93.9% | HS 578T breast 95.4% | NCI/ADR-RES ovarian 82.5%

COc1ccc2nc(NCCCNCCO)c3sc4ccc(F)cc4c(=O)c3c2c1
inactive: SK-MEL-2 melanoma 89% | EKVX NSCLC 61.1% | SN12C renal 58.6% | UO-31 renal 38.4% | TK-10 renal 69.3% | ACHN renal 39.5% | A498 renal 25.9% | OVCAR-5 ovarian 81.7% | SK-OV-3 ovarian 90.1% | IGROV1 ovarian 41.3% | NCI/ADR-RES ovarian 30.3%
active: CAKI-1 renal 7.45% | CCRF-CEM leukemia -20.8% | MOLT-4 leukemia -10.4% | SR leukemia -35.1% | OVCAR-8 ovarian 6.89% | OVCAR-4 ovarian -54.3% | OVCAR-3 ovarian -64.6%

COc1ccc(C(=O)COC(=O)[C@H](C[Se][Se]C[C@H](NC(=O)c2ccc(Br)cc2F)C(=O)OCC(=O)c2ccc(OC)cc2)NC(=O)c2ccc(Br)cc2F)cc1
active: SK-MEL-2 melanoma -93.8% | EKVX NSCLC -69.4% | SN12C renal -79.9% | UO-31 renal -95.4% | TK-10 renal -79.6% | ACHN renal -86.9% | CAKI-1 renal -83.2% | A498 renal -23.8% | CCRF-CEM leukemia -25.4% | MOLT-4 leukemia -1.84% | SR leukemia -17.1% | OVCAR-8 ovarian -64.2% | OVCAR-5 ovarian -68.2% | OVCAR-4 ovarian -87.9% | SK-OV-3 ovarian -91.9% | IGROV1 ovarian -86.1% | OVCAR-3 ovarian -86.3% | NCI/ADR-RES ovarian -60%

CCOC(=O)c1cn2ncnc(Oc3ccc(NC(=O)NCCN4CCN(C)CC4)c(Cl)c3)c2c1C
active: SR leukemia -13.9%
inactive: SK-MEL-2 melanoma 91.9% | EKVX NSCLC 66.3% | SN12C renal 65% | UO-31 renal 61.7% | TK-10 renal 97.5% | ACHN renal 80% | CAKI-1 renal 76.3% | A498 renal 77.9% | CCRF-CEM leukemia 44.3% | MOLT-4 leukemia 57.2% | OVCAR-8 ovarian 64.7% | OVCAR-5 ovarian 97.1% | OVCAR-4 ovarian 72.3% | SK-OV-3 ovarian 95.2% | IGROV1 ovarian 73.3% | OVCAR-3 ovarian 76.2% | HS 578T breast 74.3% | NCI/ADR-RES ovarian 90.8%

COC(=O)[C@H](C)NC(=O)NC(=O)NC(=O)CI
active: CAKI-1 renal -61.3% | CCRF-CEM leukemia -55.5% | MOLT-4 leukemia -31.7% | SR leukemia -23% | OVCAR-3 ovarian -19.2%
inactive: SK-MEL-2 melanoma 87.7% | EKVX NSCLC 107% | SN12C renal 47.1% | UO-31 renal 78.3% | TK-10 renal 70.6% | ACHN renal 76.7% | A498 renal 128% | OVCAR-8 ovarian 97% | OVCAR-5 ovarian 108% | OVCAR-4 ovarian 64.7% | SK-OV-3 ovarian 107% | HS 578T breast 114% | NCI/ADR-RES ovarian 89.7%

Cc1nn(-c2ccccc2)c(-n2ccnc2)c1/C=N/Nc1nc(-c2ccc(Cl)c(Cl)c2)cs1
active: TK-10 renal 2.74% | OVCAR-4 ovarian -22.1% | OVCAR-3 ovarian -69.4% | NCI/ADR-RES ovarian -9.8%
inactive: SK-MEL-2 melanoma 83.7% | EKVX NSCLC 30.8% | SN12C renal 31.3% | UO-31 renal 49.6% | ACHN renal 39.9% | CAKI-1 renal 24.9% | A498 renal 43.5% | CCRF-CEM leukemia 26.1% | MOLT-4 leukemia 32.3% | SR leukemia 41.2% | OVCAR-8 ovarian 20% | OVCAR-5 ovarian 71.8% | SK-OV-3 ovarian 89.5% | IGROV1 ovarian 60.9%

Cc1ccc(-c2nc(N3CCN(CC(=O)Nc4ccc(Cl)cc4)CC3)c3ccccc3n2)cc1
inactive: SK-MEL-2 melanoma 103% | EKVX NSCLC 85.4% | SN12C renal 90.4% | UO-31 renal 64.1% | TK-10 renal 104% | ACHN renal 98.3% | CAKI-1 renal 85.2% | A498 renal 51.4% | CCRF-CEM leukemia 88.9% | MOLT-4 leukemia 62.1% | SR leukemia 79.1% | OVCAR-8 ovarian 92.3% | OVCAR-5 ovarian 93.9% | OVCAR-4 ovarian 96.2% | SK-OV-3 ovarian 94.3% | IGROV1 ovarian 96.3% | OVCAR-3 ovarian 97.8% | HS 578T breast 92.6% | NCI/ADR-RES ovarian 84.5%

O=C(Nc1ccc(F)cc1F)c1cc(F)ccc1O
active: SK-MEL-2 melanoma -20% | SN12C renal -3.45% | UO-31 renal -16.1% | ACHN renal 7.4% | CAKI-1 renal 3.45% | A498 renal -37.5% | MOLT-4 leukemia 5.84% | SR leukemia 4.78% | SK-OV-3 ovarian 4.34% | OVCAR-3 ovarian 1.72% | NCI/ADR-RES ovarian 6.3%
inactive: EKVX NSCLC 64.2% | TK-10 renal 22.9% | CCRF-CEM leukemia 30.4% | OVCAR-8 ovarian 14.9% | OVCAR-5 ovarian 23.3% | OVCAR-4 ovarian 21% | IGROV1 ovarian 21.4% | HS 578T breast 12%
